Experimental data as given in PubChem BioAssay.
Active and inactive are the calls of the source. Unless noted, the rule behind the calls is not given here.

Assays:
[1] = compound effects on lung adenocarcinoma cell viability – A549, calcein-AM fluorescence, 48 h, basal, profiling panel (AID 1162); conditions: higher = more signal; note: test concentration not given here
[2] = compound effects on differentiated 3T3-L1 adipocyte viability – cell-based, 3T3-L1 adipocytes, calcein-AM fluorescence, 48 h, basal, profiling panel (AID 1163); conditions: 3T3-L1 adipocytes viability, higher = more signal; note: test concentration not given here
[3] = compound effects on hepatocellular carcinoma cell viability – HepG2, calcein-AM fluorescence, 48 h, basal, profiling panel (AID 1164); conditions: higher = more signal; note: test concentration not given here
[4] = compound effects on multiple myeloma cell viability – MM1S, calcein-AM fluorescence, 48 h, basal, profiling panel (AID 1165); conditions: higher = more signal; note: test concentration not given here
[5] = calcein-AM signal in unstimulated myeloma cells – cell-based, calcein-AM fluorescence, 48 h, PK04 Diversity Set, profiling panel (AID 1166); conditions: RPMI8226 myeloma viability, higher = more signal;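 note: cells grown under basal conditions without added stimulus; test concentration not given here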
[6] = JC-1 mitochondrial signal, unstimulated HepG2 cells – cell-based, JC-1 fluorescence, 24 h, 100 nL compound, profiling panel (AID 1167); conditions: HepG2 mitochondrial potential, higher = more signal; note: test concentration not given here
[7] = JC-1 mitochondrial signal, unstimulated adipocytes – cell-based, JC-1 fluorescence, 3T3-L1 adipocytes, 24 h, 100 nL compound, profiling panel (AID 1168); conditions: JC-1 mitochondrial fluorescence, higher = more signal, called active from +8 up or from −8 down; note: test concentration not given here
[8] = JC-1 mitochondrial signal, unstimulated myeloma cells – cell-based, JC-1 fluorescence, RPMI8226, 24 h, 100 nL compound, profiling panel (AID 1169); conditions: JC-1 mitochondrial potential fluorescence, higher = more signal; note: test concentration not given here
[9] = JC-1 mitochondrial signal, unstimulated MM1S myeloma – cell-based, JC-1 fluorescence, 24 h, 100 nL compound, profiling panel (AID 1170); conditions: MM1S mitochondrial potential, higher = more signal; note: test concentration not given here
[10] = resazurin metabolic signal in A549 cells – cell-based, resazurin fluorescence, 24 h, PK04 Diversity Set, profiling panel (AID 1171); conditions: A549 viability, higher = more signal, called active from +8 up or from −8 down; note: test concentration not given here
[11] = resazurin metabolic signal in HepG2 cells – cell-based, resazurin fluorescence, 24 h, PK04 Diversity Set, profiling panel (AID 1172); conditions: HepG2 viability, higher = more signal; note: test concentration not given here
[12] = budding yeast growth changes without added modifier – OD600, strain BY4716, 24 h, basal condition, primary screen (AID 1173); conditions: S. cerevisiae BY4716 growth, OD600, 24 h; higher = more signal, called active from +8 up or from −8 down
[13] = viability profiling in MM1S myeloma cells – cell-based, resazurin fluorescence, basal, 24 h, PK04 Diversity Set, profiling panel (AID 1174); conditions: higher = more signal, called active from +8 up or from −8 down; note: test concentration not given here
[14] = molecular target: Dihydroorotate dehydrogenase (quinone), mitochondrial (Plasmodium falciparum (isolate 3D7)) (UniProt Q08210); assay: inhibition of P. falciparum DHODH – biochemical, C-terminal His tag, absorbance 600 nm, primary screen (AID 1175); conditions: PfDHODH enzyme, DCIP absorbance 600 nm; higher = more signal, called active from +8 up or from −8 down;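 note: recombinant parasite enzyme with a five histidine tag at its C terminus; test concentration not given here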
[15] = inhibition of PAO1 biofilm formation – strain PAO1, LB-PBS medium, absorbance 600 nm, primary screen (AID 1176); note: test concentration not given here; conditions: P. aeruginosa PAO1 growth/biofilm, A600, 12 h; higher = more signal
[16] = growth modulation of vineyard yeast isolate – strain RM11-1a, OD600, basal, 24 h, primary screen (AID 1177);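 note: cultures grown under basal conditions with no added stressor; test concentration not given here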; conditions: S. cerevisiae RM11-1a growth, OD600, 24 h; higher = more signal, called active from +8 up or from −8 down
[17] = growth of efflux-deficient E. coli DRC39 – strain DRC39, OD650, 24 h, E. coli filamentation inducers, primary screen (AID 1178);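 note: growth measured as culture turbidity by optical density at 650 nm; test concentration not given here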; conditions: E. coli DRC39 acrAB, higher = more signal, called active from +8 up or from −8 down
[18] = growth of efflux-deficient E. coli DRC39 – strain DRC39, OD650, 48 h, E. coli filamentation inducers, primary screen (AID 1179);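 note: screen aims at cell division blockers that make cells filament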; conditions: E. coli DRC39 delta-acrAB growth, higher = more signal, called active from +8 up or from −8 down
[19] = viability profiling in RPMI8226 myeloma cells – cell-based, resazurin fluorescence, basal, 24 h, PK04 Diversity Set, profiling panel (AID 1180); conditions: higher = more signal;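 note: RPMI8826 multiple myeloma cell line at 5000 cells per well; test concentration not given here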
[20] = molecular target: E3 ubiquitin-protein ligase XIAP (Homo sapiens) (UniProt P98170); assay: small molecules binding XIAP protein – biophysical, small-molecule microarray, fluorescence 635 nm, primary screen (AID 1181); conditions: higher = more signal;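 note: score merges 667 nm emission and signal to noise over triplicate slides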
Sequence of E3 ubiquitin-protein ligase XIAP (Homo sapiens) (P98170 whole entry, looked up): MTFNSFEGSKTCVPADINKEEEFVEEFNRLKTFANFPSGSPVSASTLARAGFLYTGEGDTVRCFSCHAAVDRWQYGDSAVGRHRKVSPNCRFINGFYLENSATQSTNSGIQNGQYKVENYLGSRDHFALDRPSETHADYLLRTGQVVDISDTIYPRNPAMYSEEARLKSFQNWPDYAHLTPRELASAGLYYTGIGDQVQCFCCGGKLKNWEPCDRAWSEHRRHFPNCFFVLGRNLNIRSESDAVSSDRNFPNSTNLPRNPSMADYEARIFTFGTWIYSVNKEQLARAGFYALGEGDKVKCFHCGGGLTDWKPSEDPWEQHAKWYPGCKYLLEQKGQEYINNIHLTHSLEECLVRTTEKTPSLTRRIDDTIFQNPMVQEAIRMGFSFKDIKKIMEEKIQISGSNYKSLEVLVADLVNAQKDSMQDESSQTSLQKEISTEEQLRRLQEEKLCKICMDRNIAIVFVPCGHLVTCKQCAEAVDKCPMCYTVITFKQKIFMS

Sequence of Dihydroorotate dehydrogenase (quinone), mitochondrial (Plasmodium falciparum (isolate 3D7)) (Q08210 whole entry, looked up): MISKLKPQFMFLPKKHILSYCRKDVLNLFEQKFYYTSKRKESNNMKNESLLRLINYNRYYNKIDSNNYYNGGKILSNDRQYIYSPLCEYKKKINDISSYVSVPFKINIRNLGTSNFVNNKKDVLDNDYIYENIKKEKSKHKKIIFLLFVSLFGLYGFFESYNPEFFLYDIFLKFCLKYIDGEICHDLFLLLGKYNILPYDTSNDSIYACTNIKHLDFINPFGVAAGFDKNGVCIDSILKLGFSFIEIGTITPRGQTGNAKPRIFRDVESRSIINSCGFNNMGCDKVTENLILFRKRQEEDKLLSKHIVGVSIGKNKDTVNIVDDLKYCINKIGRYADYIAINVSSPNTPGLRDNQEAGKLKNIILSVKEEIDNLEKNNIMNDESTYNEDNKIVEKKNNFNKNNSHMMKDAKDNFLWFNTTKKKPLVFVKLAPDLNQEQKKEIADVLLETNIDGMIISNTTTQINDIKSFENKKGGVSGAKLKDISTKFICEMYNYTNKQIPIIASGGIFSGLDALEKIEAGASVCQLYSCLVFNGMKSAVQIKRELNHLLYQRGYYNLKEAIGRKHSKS

Compound | z-score [1] | z-score [2] | z-score [3] | z-score [4] | z-score [5] | z-score [6] | z-score [7] | z-score [8] | z-score [9] | z-score [10] | z-score [11] | z-score [12] | z-score [13] | composite z-score [14] | z-score [15] | z-score [16] | z-score [17] | z-score [18] | z-score [19] | composite z-score [20]
COCCOC(=O)N1C(=O)[C@@]2(c3cc(C#Cc4ccc(OC)cc4)ccc31)[C@H](C(=O)NC[C@H](O)c1ccccc1)[C@H]1C(=O)O[C@H](c3ccccc3)[C@H](c3ccccc3)N1[C@@H]2c1ccc(OCCO)cc1 | -0.953 | 0.55 | -1.1 | -0.915 | -1.47 | -1.97 | 2.35 (inactive) | -0.66 | -1.78 | 1.32 (inactive) | 1.21 | 1.95 (inactive) | 0.0406 (inactive) | 1.86 (inactive) | 1.93 (inactive) | 2.67 (inactive) | 0.14 (inactive) | -0.35 (inactive) | -0.285 | -0.0883
Nc1cc(Br)ccc1C(=O)O | 1.51 | 0.679 | 0.264 | 1.29 | 0.804 | 0.799 | 0.55 (inactive) | 0.432 | 1.54 | 0.671 (inactive) | 0.615 | -0.811 (inactive) | 1.11 (inactive) | -0.627 (inactive) | -0.612 (inactive) | -0.127 (inactive) | 0.37 (inactive) | -0.138 (inactive) | 1.29 | 0.0837
COCCOC(=O)N1C(=O)[C@@]2(c3cc(C#CCCO)ccc31)[C@H](C(N)=O)[C@H]1C(=O)O[C@H](c3ccccc3)[C@H](c3ccccc3)N1[C@@H]2c1ccc(OCCO)cc1 | 0.518 | 0.0809 | 0.325 | -0.971 | -0.859 | -1.78 | 0.959 (inactive) | -0.505 | -0.0622 | -0.0958 (inactive) | -0.639 | 1.21 (inactive) | -0.479 (inactive) | 0.46 (inactive) | 1.56 (inactive) | 2.16 (inactive) | -0.138 (inactive) | 0.386 (inactive) | -0.621 | 0.409
O=C(O)[C@@H]1C[C@@H]2C(=O)N3CCC[C@H]3C(=O)N2[C@@H]1c1cccc(OCCO)c1 | 0.0951 | 0.717 | -0.439 | -0.456 | -0.159 | 0.591 | 0.283 (inactive) | 0.817 | 0.718 | -0.0326 (inactive) | -0.188 | -1.28 (inactive) | -0.447 (inactive) | -0.899 (inactive) | 0.547 (inactive) | 0.0761 (inactive) | -0.185 (inactive) | -0.685 (inactive) | -0.0605 | 0.338
NCCCCCNC(=O)[C@@H]1C[C@@H]2C(=O)N3CCC[C@H]3C(=O)N2[C@@H]1c1ccc(O)cc1 | 0.389 | 0.485 | 0.2 | -0.42 | 0.209 | -0.0437 | -0.645 (inactive) | -0.175 | 0.73 | -0.234 (inactive) | -0.448 | 0.2 (inactive) | 0.422 (inactive) | 0.509 (inactive) | -0.102 (inactive) | 0.801 (inactive) | -0.281 (inactive) | -0.107 (inactive) | 0.272 | -0.0663
O=C1c2ccccc2[C@](Cc2ccccc2I)(C(=O)NC2CC2)[C@H](c2ccc(CO)cc2)N1Cc1ccccc1C(F)(F)F | 0.319 | 0.865 | -0.0085 | -0.645 | -2.83 | 0.476 | 0.347 (inactive) | -0.761 | -0.154 | 0.272 (inactive) | -0.113 | -0.637 (inactive) | 0.762 (inactive) | 0.129 (inactive) | 0.842 (inactive) | 0.108 (inactive) | 0.169 (inactive) | -0.707 (inactive) | 0.154 | 0.125
CCOC(=O)C1=C[C@@H](C(C)(C)C)N(S(=O)(=O)c2ccc(C)cc2)[C@H]1c1cccc(Cl)c1 | -2.79 | -0.192 | -2.64 | -2.77 | -4.21 | 5.38 | 0.318 (inactive) | -1.14 | -2.3 | -1.12 (inactive) | -0.594 | 2.15 (inactive) | -1.66 (inactive) | 1.08 (inactive) | 0.16 (inactive) | 2.81 (inactive) | -0.326 (inactive) | -0.104 (inactive) | -3.41 | -0.0994
O=C1N[C@@H](Cc2ccccc2)C(=O)N2[C@@H]1C[C@@H](C(=O)O)[C@H]2c1ccc(O)cc1 | -0.178 | 0.699 | -0.361 | -3.36 | 0.293 | 0.873 | 0.649 (inactive) | 0.201 | -0.75 | -0.182 (inactive) | -0.425 | -1.14 (inactive) | 0.746 (inactive) | -0.708 (inactive) | -0.13 (inactive) | -0.319 (inactive) | -0.143 (inactive) | -0.803 (inactive) | 0.0674 | 0.0518
O=C1[C@@]23C=C(Br)[C@H](C[C@@H]2COC3)[C@@]12CO2 | -0.0321 | -1.05 | -0.493 | -2.27 | -1.1 | -1.73 | 0.281 (inactive) | -0.213 | -0.809 | -0.252 (inactive) | -0.198 | -0.237 (inactive) | -0.402 (inactive) | 0.571 (inactive) | 0.224 (inactive) | 0.254 (inactive) | -0.417 (inactive) | -0.0396 (inactive) | -0.373 | -0.102
